Measured values reported in PubChem BioAssay AID1159580 (chemical genetic matrix, 2015).
“And” between values parts separate entries of the source, which are not always exact repeats. Equal entries are not always repeated. In all, about 5,500 compounds went through this assay and about 2,000 (36%) were called active. Another 18% or so got no clear call; they are omitted. No stated cut-off is given here; in the data, active means normalized growth mostly below about 0.91 (no sharp cut-off); inconclusive means no clear call, values can overlap the other calls; inactive means mostly above about 0.92. Some of the results follow.

Test: chemical genetic growth profiling, strain panel (AID 1159580);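 further: tested at 20 µM; growth read once vehicle control cultures reached saturation at 30 °C; 1 = growth at the plate median or of vehicle wells; lower values mean less growth of the strain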
Conditions: S. cerevisiae deletion strains, growth OD

Measured: normalized growth

CC1(C)S[C@@H]2[C@H](NC(=O)C(C(=O)O)c3ccccc3)C(=O)N2[C@H]1C(=O)O (stereo partly drawn)
inactive: locus YAL021C, strain ccr4, hits give low values 0.979 | locus YAL026C, strain drs2, hits give low values 0.979 | locus YAL030W, strain snc1, hits give low values 0.985 | locus YBL061C, strain skt5, hits give low values 0.959 | locus YBR009C, strain hhf1, hits give low values 0.934 | locus YBR021W, strain FUR4, hits give low values 0.998 | locus YBR023C, strain chs3, hits give low values 0.966 | locus YBR171W, strain sec66, hits give low values 0.948 | locus YBR229C, strain ROT2, hits give low values 0.987 | locus YBR231C, strain swc5, hits give low values 1 | locus YBR279W, strain paf1, hits give low values 0.985 | locus YCL011C, strain gbp2, hits give low values 0.933 | locus YCL016C, strain dcc1, hits give low values 0.938 | locus YCL029C, strain bik1, hits give low values 0.99 | locus YCL061C, strain MRC1, hits give low values 0.976 | locus YCL069W, strain vba3, hits give low values 0.985 | locus YCR088W, strain abp1, hits give low values 0.996 | locus YDL005C, strain med2, hits give low values 0.999 | locus YDL035C, strain GPR1, hits give low values 1.02 | locus YDL040C, strain nat1, hits give low values 0.997 | locus YDL074C, strain BRE1, hits give low values 0.995 | locus YDL101C, strain DUN1, hits give low values 0.982 | locus YDL134C, strain PPH21, hits give low values 0.999 | locus YDL185W, strain tfp1, hits give low values 0.982 | locus YDL192W, strain arf1, hits give low values 0.98 | locus YDR001C, strain nth1, hits give low values 0.98 | locus YDR069C, strain doa4, hits give low values 0.978 | locus YDR101C, strain arx1, hits give low values 0.994 | locus YDR137W, strain rgp1, hits give low values 0.944 | locus YDR159W, strain sac3, hits give low values 1.01 | locus YDR162C, strain NBP2, hits give low values 1.01 | locus YDR195W, strain ref2 0.987 | locus YDR297W, strain sur2, hits give low values 0.969 | locus YDR318W, strain mcm21, hits give low values 0.99 | locus YDR334W, strain swr1, hits give low values 0.926 | locus YDR335W, strain msn5, hits give low values 0.978 | locus YDR388W, hits give low values 0.995 | locus YDR392W, strain spt3, hits give low values 0.895 | locus YDR502C, strain sam2, hits give low values 0.995 | locus YEL003W, strain gim4, hits give low values 0.99 | locus YEL037C, strain rad23, hits give low values 0.977 | locus YEL061C, strain CIN8 (second series), hits give low values 0.989 | locus YEL061C, strain CIN8, hits give low values 1 | locus YER015W, strain faa2, hits give low values 0.986 | locus YER016W, strain bim1, hits give low values 0.962 | locus YER110C, hits give low values 0.979 | locus YER111C, strain swi4, hits give low values 0.979 | locus YER155C, strain BEM2 (second series), hits give low values 1.03 | locus YER155C, strain BEM2, hits give low values 0.991 | locus YER167W, strain BCK2, hits give low values 0.993 | locus YFR010W, strain ubp6, hits give low values 0.962 | locus YGL078C, strain dbp3, hits give low values 0.993 | locus YGL086W, strain mad1, hits give low values 0.989 | locus YGL167C, strain pmr1, hits give low values 0.96 | locus YGL173C, strain kem1, hits give low values 0.96 | locus YGL227W, strain vid30, hits give low values 0.985 | locus YGL240W, strain doc1, hits give low values 1.01 | locus YGL248W, strain PDE1, hits give low values 0.982 | locus YGL253W, strain hxk2, hits give low values 0.982 | locus YGR135W, strain pre9, hits give low values 0.988 | locus YGR252W, strain gcn5, hits give low values 0.981 | locus YHR013C, strain ard1, hits give low values 0.949 | locus YHR027C, strain rpn1, hits give low values 0.945 | locus YHR030C, strain SLT2, hits give low values 0.991 and 1.01 | locus YHR079C, strain IRE1 (second series), hits give low values 0.989 | locus YHR079C, strain IRE1, hits give low values 1.02 | locus YHR094C, strain hxt1, hits give low values 0.984 | locus YHR129C, strain ARP1, hits give low values 0.99 | locus YHR142W, strain chs7, hits give low values 0.934 | locus YHR200W, strain rpn10, hits give low values 0.985 | locus YIL066C, strain RNR3, hits give low values 1.01 | locus YIL073C, strain SPO22, hits give low values 1.03 | locus YIL125W, strain kgd1, hits give low values 0.984 | locus YIR030C, strain dcg1, hits give low values 0.987 | locus YJL092W, strain hpr5, hits give low values 0.968 | locus YJL095W, strain BCK1 (second series), hits give low values 0.975 | locus YJL095W, strain BCK1, hits give low values 0.978 and 1 | locus YJL115W, strain asf1, hits give low values 0.952 | locus YJL129C, strain trk1, hits give low values 0.944 | locus YJL134W, strain LCB3, hits give low values 0.992 | locus YJL154C, strain vps35, hits give low values 0.982 | locus YJL164C, strain tpk1, hits give low values 0.962 | locus YJL166W, strain qcr8, hits give low values 0.977 | locus YJL168C, strain set2, hits give low values 0.984 | locus YJL187C, strain SWE1 (second series), hits give low values 0.988 | locus YJL187C, strain SWE1, hits give low values 0.979 | locus YJR043C, strain POL32, hits give low values 1.01 | locus YJR066W, strain TOR1, hits give low values 0.992
